HT1080 IDH1KD tx: HT-1080 IDH1 knockdown cell toxicity (counter line). HT-1080 IDH1 knockdown viability, ATP luminescence, 48 h. Potency, µM (titrated, usually from 46.1 µM), for inactives: top-dose activity, negative = toxicity, hits mostly cytotoxic. hit rate 2% among 360,000;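 further: potency means the concentration at half of the fitted maximal effect; 0% = DMSO wells and -100% = cell-free medium wells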
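Viability of IDH1-knockdown HT-1080 fibrosarcoma cells was assessed by CellTiter-Glo after 48 h at 37 °C with titrated compound; concentration-effect curves were classified by fit quality and response size.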
HT1080NT lethal: kills 2HG-producing HT-1080-NT fibrosarcoma cells | HT-1080-NT fibrosarcoma viability, CellTiter-Glo ATP luminescence, 48 h | Potency, µM (doses to about 46.1 µM), for inactives: at the highest dose activity, negative = less viability, hits mostly cytotoxic | hit rate 1.6% among 360,000;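 further: NT is the 2HG producing partner of a matched IDH1 knockdown line; potency means the concentration at half of the fitted maximal effect; 0% = DMSO-treated cells and -100% = media-only wells without cells; nearly all actives have a fitted effect of over 55% in size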
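Compounds were tested in concentration-response format on HT-1080-NT cells for 48 hours at 37 degrees C. Cell viability came from CellTiter-Glo luminescence; curves were classified by r2, response magnitude and activity.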
IL-1B inflam inh: inhibitors of inflammasome signaling (IL-1 beta secretion). activity change, % at 57.5 µM. THP-1 LPS/ATP IL-1B secretion, AlphaLISA, 16 h; active compounds read low. hit rate 4.7% among 360,000; in the data active means activity change below about -50%; inconclusive means mostly about -30% to -49%
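THP-1 cells pretreated 1 hr with compounds (up to 57.5 uM final), then stimulated with LPS (250 ng/mL final) plus ATP (1.25 mM final); secreted IL-1B measured by AlphaLISA after 16 hr, decreased signal indicating inhibition.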
DT40 TDP1 CPT: growth inhibition of DT40 Tdp1-/-;hTDP1 cells with camptothecin (screen for TDP1 inhibitors) | chicken DT40 Tdp1-/-;hTDP1 cells + 20 nM CPT, ATP luminescence, 48 h | Potency, µM (series often up to 46.2 µM), without a hit: at the top dose activity change, negative = growth inhibition, hits mostly inhibitors | hit rate 12% among 420,000; further: potency means the concentration at half of the fitted maximal effect; nearly all actives have a fitted effect of over 55% in size
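Chicken DT40 Tdp1-/- cells stably complemented with human TDP1 were seeded at 400 cells/well in medium containing 20 nM camptothecin, exposed to pin-transferred compounds, and grown at 37 °C for at least 48 hr. Viability was read as ATP luminescence.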
DT40 TDP1 no CPT: qHTS for Inhibitors of human tyrosyl-DNA phosphodiesterase 1 (TDP1): qHTS in cells in absence of CPT. hit rate 15% among 420,000. Potency, µM (highest dose often 46.2 µM), inactives show at the highest dose activity change, negative = growth inhibition, usual class: inhibitors. AID 686978, 2013. DT40 Tdp1-/- hTDP1 cells, no CPT, ATP luminescence, 48 h; further: potency means the concentration at half of the fitted maximal effect; nearly all actives have a fitted effect of over 55% in size
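Seeded 400 DT40-hTDP1 cells/well (vehicle DMSO, no 20 nM CPT); pinned compounds; ≥48 hr at 37 °C; CellTiter-Glo luminescence as viability measure.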
Starred values were filed as active, the others as inactive; ? = inconclusive; · = no result shown; ! = not confirmed by another sample; [ ] = dose if it differs, or a comment. In the library only some 19% were active in any assay of this set; here they are far more common. Unless noted, the call rests on the fitted dose curve; in most records, active means well fitted curve in the direction sought with a large enough effect; inconclusive means small, poorly fitted or top-dose-only effect, or another doubt; inactive means no such curve, though single readings can be large; an effect the other way counts as inactive or inconclusive. Unless noted, on the % scale 0 is the no-effect control and ±100 the full control effect.

SMILES	HT1080 IDH1KD tx	HT1080NT lethal	IL-1B inflam inh	DT40 TDP1 CPT	DT40 TDP1 no CPT
O=C1c2cccnc2C(=O)N1Cc1ccc(F)cc1S(=O)(=O)NCc1ccco1	5.8%	6.7%	-5.4	-8.1%	-1.3%
COc1ccccc1-c1cnc(C(O)c2ccc(C(C)(C)C)cc2)[nH]1 (stereo unspecified)	?	-7.3%	-14.0	?	18.4µM*
CCCNC(=O)CCn1cc(-c2ccc(OC)cc2)nc1-c1ccncc1	-0.6%	0.0%	-13.4	-24.0%	-2.1%
C[C@@H](NC(=O)Cn1ccc(NC(=O)OCc2ccccc2)nc1=O)c1cccc2ccccc12	-12.7%	-20.7%	-24.7	?	?
CC(C)(CNC(=O)c1cc([N+](=O)[O-])ccc1N1CCC(Cc2ccccc2)CC1)N1CCOCC1	-20.2%	-16.5%	-56.6*	?	?
CCOc1ccc(-n2c(-c3ccccc3)c[n+]3c2CCCCC3)cc1	13µM*	?	-55.8*	0.146µM*	0.0291µM*
O=C(/C=C/c1ccccc1)c1c[nH]c2ccccc12	0.3%	-0.8%	?	-20.1%	-0.9%
CCOC(=O)C1(Cc2ccc(Cl)cc2)CCN(C(=O)c2cnc(C)cn2)CC1	-3.5%	-0.3%	32.1	?	23.1µM*
CC1CCCN(C(=O)c2nn(C)c3c2CS(=O)(=O)c2ccccc2-3)C1 (stereo unspecified)	10.1%	0.8%	1.6	-7.7%	24.0%
Cc1ccc(C(=O)Nc2nc3c(s2)CCCC3)o1	-19.9%	-23.0%	-7.7	23.1µM*	?
CC(C)Cn1c2c(c(O)c(C(=O)Nc3nc4ccccc4s3)c1=O)CCCC2	11.8%	15.4%	15.3	?	?
CCc1ccccc1Nc1nn2c(=O)c3ccc(C(=O)NCc4ccccc4OC)cc3nc2s1	·	·	·	11.6µM*	?
O=C(Nc1cc(S(=O)(=O)N2CCCCC2)ccc1O)c1ccccc1NS(=O)(=O)c1ccc(F)cc1	?	?	-55.6*!	-19.8%	-25.6%
CCN1CCN(c2cc(C)c3cc(NC(=O)c4ccc(Br)o4)ccc3n2)CC1	?	-28.4%	-2.2	?	?
CCc1cccc(NC(=O)c2oc3ccc4c(c3c2C)C(=O)CC(C)(C)O4)c1	·	·	·	?	20.6µM*
COC(=O)c1sccc1NC(=O)CC1C(=O)NCCN1C(=O)Nc1ccc(C(F)(F)F)cc1 (stereo unspecified)	-2.2%	-6.5%	-17.0	?	?
CC(C)OC(=O)CSc1nnc(-c2ccccc2)n1N	1.7%	8.5%	?	-7.6%	9.8%
Cc1ccc(/C=C2/C(=O)N(c3ccccc3)C(=S)N2C)o1	-19.0%	-15.6%	0.0	?	23.1µM*
Cn1cc(SCC(=O)N2CCCc3ccccc32)c2ccccc21	-10.8%	-0.3%	0.0	?	?
CCOc1ccc(CCNC(=O)C2CCCN(c3nnc(C)c4c(C)n(-c5ccccc5)nc34)C2)cc1 (stereo unspecified)	·	·	·	20.6µM*	?
COc1ccc(N(C(=O)c2cccnc2)S(=O)(=O)c2ccc3c4c(cccc24)C(=O)N3C)cc1	?	?	-27.6	?	?
CCN(CC(=O)NCc1ccc(F)cc1)C(=O)c1cc2ccccc2o1	0.0%	4.3%	-14.3	3.4%	-8.7%
CCn1c(SCC(=O)N/N=C(\C)c2ccncc2)nnc1-c1ccc(C)cc1	9.4%	9.6%	1.3	-21.5%	?
Cc1cccc(C)c1OCc1cc(C(=O)N(Cc2nccn2C)C(C)C)no1	-6.7%	1.9%	5.7	14.6µM*	10.3µM*
O=C(CCC1N=C2c3ccccc3N=C(SCc3ccc(Cl)cc3)N2C1=O)NCc1ccco1 (stereo unspecified)	-19.6%	-3.0%	?	?	?
SMILES	HT1080 IDH1KD tx	HT1080NT lethal	IL-1B inflam inh	DT40 TDP1 CPT	DT40 TDP1 no CPT
CS(=O)(=O)c1ccc2nc(NC(=O)c3cccc([N+](=O)[O-])c3)sc2c1	1.7%	-0.7%	-2.4	-14.1%	18.4µM*
C/C(=N\NC(=O)c1cc(C2CC2)nc2ccccc12)c1ccc(O)cc1O	4.61µM*	?	147.1	6.51µM*	5.17µM*
CC(C)(C)c1ccc(NC(=O)N2CCCN(c3c(Cl)cncc3Cl)CC2)cc1	-13.8%	?	-64.6*	16.4µM*	7.31µM*
Cc1ccc2cc(CN(CC(C)C)S(=O)(=O)c3ccccc3)c(=O)[nH]c2c1	-1.8%	1.7%	0.5	?	?
O=C(O)c1ccc(/C=C/c2nc3ccccc3c(=O)[nH]2)cc1	-0.7%	-2.9%	51.5	-6.8%	-0.8%
COc1ccc(-c2oc(NC(=O)CSc3nncn3C)c(C#N)c2-c2ccc(OC)cc2)cc1	16.4µM*	?	-8.2	?	?
Cc1cc(CNC[C@H]2O[C@@H](n3ccc(N)nc3=O)[C@H](O)[C@@H]2O)no1	9.5%	6.5%	-4.6	2.3%	-10.5%
CN(C)c1ncnc2c1ncn2[C@H]1CN(Cc2ccc(-c3ccccc3)cc2)C[C@@H](CO)O1	2.8%	-0.6%	-5.3	?	14.6µM*
CSC(=S)NN=C(C)c1cccc(C)n1	?	-26.3%	?	0.0326µM*	0.0184µM*
COc1ccccc1C(=O)NC(=O)COC(=O)CCNS(=O)(=O)c1ccccc1	13.3%	14.5%	16.9	?	-18.0%
CC(=O)c1ccc(NC(=O)[C@@H]2CCCN2C(=O)OC(C)(C)C)cc1	0.8%	24.1%	27.8	2.7%	?
CCN(CC)C(=O)C1=C(C)N(CCC2=CCCCC2)C(=O)C(CC(=O)NCc2cccs2)C1 (stereo unspecified)	-0.1%	-0.3%	?	-15.5%	-27.7%
CCNc1ncc2nc(-c3cc(F)cc(F)c3)c(=O)n(Cc3cccs3)c2n1	·	·	·	-2.4%	-3.7%
CC(=O)Oc1ccc(/C=C/C(=O)CC2OC(Oc3cc(OC(C)=O)c4c(c3)O[C@@H](c3ccc(OC(C)=O)cc3)CC4=O)C(OC(C)=O)C(OC(C)=O)C2OC(C)=O)cc1 (stereo partly specified)	·	·	·	8.41µM*	7.5µM*
O=C(CSc1nc2ccccc2c(=O)n1Cc1ccc(F)cc1)NCc1cccs1	7.2%	1.1%	-3.1	2.1%	0.5%
Cc1ccc2[nH]c3c(c2c1)CCCC3NC(=O)CCl (stereo unspecified)	9.2µM*	1.3µM*	-100.4*	6.51µM*	2.31µM*
O=C(NCC(=O)N1CCOCC1)c1ccc(Cl)c(Cl)c1	8.6%	9.9%	8.0	1.7%	-22.3%
COc1cc(C)c(NC(=O)C2CCN(S(=O)(=O)c3cccs3)CC2)cc1OC	-2.1%	-0.2%[9.24 µM]	0.0	0.6%	6.8%
CCc1ccccc1N(C)S(=O)(=O)c1ccc(-c2cc(C)no2)s1	?	11.7%	25.5	2.06µM*	1.3µM*
COC(=O)c1ccc(NCc2c(O)ccc(O)c2Br)cc1Cl	-24.1%	-12.0%	-118.5*	2.59µM*	4.61µM*
COC(=O)c1ccc(NC(=O)CN2CCN(CC#N)CC2)cc1	14.7%	9.8%	12.2	4.1%	-0.3%
CCN1CCCC(OC(=O)c2cc(-c3ccc(C)cc3)nc3ccccc23)C1 (stereo unspecified)	?	-27.9%	-147.2*	?	16.4µM*
CC(=O)OCc1c(C(F)(F)F)nn(C)c1Sc1ccccc1	-0.3%	-0.6%	11.3	-6.8%	-2.6%

Source: PubChem
